For 90 compounds, inhibition results are on record in PubChem BioAssay AID651702 (NMMLSC, 2012).

Where “and” joins values, the source holds several entries; their conditions need not be identical. Equal entries are not always repeated. The whole screen tested about 360,000 compounds, of which about 2,400 (0.67%) were called active. Only a selection was taken, and actives are over-represented in it overall. Unmarked numbers belong to inactive results.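 How the source made its calls: active means inhibition above about 55% (limit read from the data); inconclusive means no clear call, values can overlap the other calls; inactive means the rest.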

This assay in a line: LAMP-1 surface exposure blockers, TALL-104 cells – cell-based, flow cytometry, MLPCN library, primary screen (AID 651702). The conditions noted are these: TALL-104 LAMP-1 surface exposure, at 10 µM, active compounds read high, cells stimulated with thapsigargin and PMA.
For orientation: inhibition means the relative decrease from the control value, in per cent. Consider `CCN1CCN(CCNC(=O)c2ccc(/C=C3/Sc4ccccc4N(Cc4cccc(C)c4)C3=O)cc2)CC1`, for which the inhibition is 86.2% (active).
On to `CCc1cccc(C)c1NC(=S)N(CCCN1CCN(C)CC1)Cc1cccs1`, for which the inhibition is -1.6%.
Then `Cc1cccc(N2CCN(C(=O)c3cccc(N4C(=O)C5C6C=CC(C6)C5C4=O)c3)CC2)c1C` (stereo not given), with -1.1%; and `CN1C(=O)/C(=C\c2ccc(-c3ccccc3)o2)SC1=S`, with 66.7% (active); and `Cc1cc2nc3n(c2cc1C)CC1CC(C(=O)NCCC(C)C)N(C)C31` (stereo not given), with -4.6%.
Turning to `CCOc1ccc(/C=C/C(=O)OCC(=O)c2ccccc2OC)cc1OC`, the inhibition was -4.4%.
Consider `COc1ccccc1C(=O)NCCC(=O)NN1C(=O)NC2(CCCCC2)C1=O`, for which the inhibition was 4%.
The result for `COc1ccc(CCNC(=O)NS(=O)(=O)c2ccc(C)cc2)cc1OC` reads -3.4%.
Then `CCOC(=O)CSc1nc2c(c(=O)n(Cc3ccccc3Cl)c(=O)n2C)n1C`, with -0.4%.
In the case of `CC1Cc2nc(SCC(=O)Nc3ccccc3F)n(C)c(=O)c2S1` (stereo not given), the inhibition is 3.3%.
The result for `CCOc1ccccc1Nc1nnc(SCC(=O)NCC2CCCO2)s1` (stereo not given) reads -20.1%; that for `Cc1cccc(-c2ncc(CN3CCC(CO)(CCCc4ccccc4)CC3)cn2)c1`, 2.3%; that for `CCN1/C(=C\c2ccc3ccccc3[n+]2CC)Sc2cc(C)ccc21`, 63.6% (active).
For `CCCC(NC(=O)c1ccccc1)c1nc2ccccc2n1Cc1ccc(C(=O)OC)o1` (stereo not given), the inhibition was 0.5%.
Regarding `CC(NC(=O)CN(C)S(=O)(=O)c1ccc(F)cc1)C1CC2CCC1C2` (stereo not given), the inhibition was 0.1%.
As for `Cc1ccc(NC(=O)CN2CCCCC2)c2c1CC(C)(C)O2`, the inhibition is -0.4%.
The result for `OC(CNCC1CCCO1)Cn1c2ccc(Br)cc2c2cc(Br)ccc21` (stereo not given) reads 41.3%; that for `COc1cccc(COc2ccc(N(C)S(=O)(=O)c3ccccc3)cc2)c1`, 72% (active); that for `COc1ccc(C2=NS(=O)(=O)N(C)C(C(=O)N(C)Cc3ccccc3)=C2)cc1`, -1.2%.
Regarding `CC(C)CCN1NC2(CCC(C)CC2)NC1=S` (stereo not given), the inhibition was -6.9%.
As for `OCCNCCOc1ccc(Cl)c(Cl)c1`, the inhibition was 6.6%.
As to `C=CCC[C@@H](CCCCC)OC(=O)/C=C/[C@@H](O)[C@H](O)C[C@H](O)CC=C`, the inhibition is -9.1%.
Regarding `COc1ccccc1CC(NC(C)=O)C(=O)NC1CCN(C(=O)Nc2ccccc2Cl)CC1` (stereo not given), the inhibition was 6.8%.
`Cc1oc(-c2cccc(Cl)c2)[n+]([O-])c1C`: the inhibition was 8%.
Take `CCOC(=O)C1(CCOc2ccccc2)CCN(Cc2ccc(C#CCCO)cc2)CC1`: the inhibition was 55.8% (active).
For `CC(=O)NCC(=O)N(Cc1ccco1)C1(C(=O)NC2CCCC2)CCCCC1`, the inhibition is 4.1%.
Regarding `CCOc1ccc(N2C(=O)/C(=C/c3ccc(C)o3)N(C)C2=S)cc1`, the inhibition is 76.4% (active).
As for `COc1ccc(-c2oc3ncn(Cc4ccco4)c(=N)c3c2-c2ccc(OC)cc2)cc1`, the inhibition was 24.9%.
With `O=C(Nc1ccc(Br)cc1)c1cccc(NC(=O)C2C3CC4OC(=O)C2C4C3)c1` (stereo not given), the inhibition is 11%.
`CCCC(=O)NC(=S)Nc1ccc(CN2CCOCC2)cc1`: the inhibition is -6.2%.
For `O=C(COc1ccc(Cl)cc1)N1CCN(c2cccc(C(F)(F)F)c2)CC1`, the inhibition is 58.7% (active).
Take `CCCCNC(=O)C(C)N(CCN(C)C)C(=O)CCCN1C(=O)NC(c2ccc(Cl)cc2)C(C(=O)OCc2ccccc2)=C1C` (stereo not given): the inhibition is 65.1% (active).
`Cc1ccc([N+](=O)[O-])c(OCCCNCC(C)O)c1` (stereo not given): the inhibition was 0%.
In the case of `CC1CCC(NS(=O)(=O)c2ccc3c(c2)CC(=O)N3)CC1` (stereo not given), the inhibition is -3.8%.
The result for `CC1CCCN(S(=O)(=O)c2ccc(N(C(=O)c3cnccn3)C(C(=O)NC3CCCCC3)c3cccs3)cc2)C1` (stereo not given) reads 0.9%; that for `CC(=O)C[C@@H]1OC[C@H](C)N1S(=O)(=O)c1ccc(C)cc1`, -6.7%.
With `O=C(NCc1cccnc1)c1ccc(CS(=O)(=O)c2ccc(Br)cc2)o1`, the inhibition is 2.2%.
In the case of `O=C(Cc1ccc(NC(=O)C2CCCN(C(=O)CCc3ccccc3)C2)cc1)Nc1ccc(C(=O)N2CCOCC2)cc1` (stereo not given), the inhibition was -2%.
The result for `CCOc1ccc(C(C)=O)cc1COC(=O)c1cnc(Cl)c(Cl)c1` reads 57.6% (active); that for `CC(C)N1C(=O)c2ccccc2NC(=O)C1C(=O)NCc1cccs1` (stereo not given), 16.2%; that for `Cc1ccccc1CN1C[C@@H]2C[C@@H](c3ccc4nsnc4c3)N3CCC[C@@]23C1=O`, -2.3%.
Then `Cc1ccc(C)c(NC(=O)CCC(=O)N/N=C2/CC(=O)CC(C)(C)C2)c1`, with 3.3%; and `CCCCCCCCCCOC(=O)Cn1c(COc2ccc(C)cc2)[n+](C)c2ccccc21`, with 79.9% (active).
As for `COc1cccc(Nc2ncccc2C(=O)O)c1`, the inhibition was -1.7%.
`COc1ccc2cc(-c3[nH]ncc3CNCCn3nc(C)cc3C)ccc2c1`: the inhibition is 18.3%.
With `CC(C)(C)c1cc2cccnc2n1Cc1ccccc1`, the inhibition is 0%.
`CCOC(=O)C1CCN(C(=O)CN2C(=O)c3cccnc3Oc3ccc(C)cc32)CC1`: the inhibition was -4.5%.
Then `COc1ccc(CC(N)c2csc(NC(=O)NC(c3ccccc3)c3ccccc3)n2)cc1` (stereo not given), with 11.2%; and `COc1cc(OC)c(C(=O)OC(C)C(=O)Nc2cc(C(F)(F)F)ccc2Cl)cc1OC` (stereo not given), with 0.8%; and `O=C(NCC1CCCO1)C(C(=O)c1ccccc1)n1cc(Cl)ccc1=O` (stereo not given), with 1.4%.
For the compound `Cn1c(C(=O)N2CCCC(C(=O)NCc3ccccc3)C2)cc2sccc21` (stereo not given), the inhibition was -4.6%.
With `CCOC(=O)C1(C)CCCN(C(=O)c2cccc(Cl)c2)C1` (stereo not given), the inhibition is 1.7%.
Then `O=C(Nc1ccc(C(=O)O)cc1)/C(=C\c1ccccc1)NC(=O)c1ccc(Br)cc1`, with 9.3%; and `COc1ccccc1C1=Nc2cccc3cccc(c23)N1`, with 65.7% (active).
Then `Cc1cnc(C(=O)OCC(=O)NCCCc2ccccc2)cn1`, with -0.1%; and `Cc1cc2oc(=O)cc(CN(C)Cc3ccccc3)c2cc1Cl`, with -1.1%.
Take `CCN1C(=O)[C@H]2[C@@H](c3ccc(-c4ccc(OC)cc4)cc3)N[C@@](Cc3ccccc3)(C(=O)OC)[C@H]2C1=O`: the inhibition was -2.6%.
In the case of `Cc1ccc(C(C)C)c(OCc2nnc(SCC(=O)Nc3nccs3)n2C)c1`, the inhibition is 1.2%.
As to `Cc1cccc(N(CC(=O)Nc2ccc(-c3nc4ccc(C)cc4s3)cc2)S(C)(=O)=O)c1`, the inhibition was 68% (active).
The result for `Cc1ccc(S(=O)(=O)NC(C(=O)N2CCOCCOCCOCCOCC2)c2ccccc2)cc1` (stereo not given) reads -7%.
For the compound `CCC(C(=O)NCc1cccnc1)n1nc(C)c2sc3ccccc3c2c1=O` (stereo not given), the inhibition is 5.3%.
Then `O=C(CN1C(=O)NC2(CCCCCC2)C1=O)NCc1cccs1`, with -5.2%; and `O=C(Nc1ccc(Cl)cc1)Nc1nnc(/C=C/c2ccccc2)s1`, with 70.9% (active); and `COc1ccc2[nH]c(=O)c(C3c4cc(OC)c(OC)cc4CCN3C(=O)c3ccco3)cc2c1` (stereo not given), with -2.2%.
As to `Cc1nn(-c2ncc(C(F)(F)F)cc2Cl)c(=O)n1-c1ccccc1`, the inhibition is -0.5%.
Take `COc1ccc(-c2c(-c3ccc(OC)cc3O)nc(C)nc2C(F)(F)F)cc1`: the inhibition was 27.6%.
For `CCn1c(-c2ccoc2C)n[nH]c1=S`, the inhibition was 0.6%.
In the case of `CCOc1ccc(C(C)=O)cc1COC(=O)CNC(=O)c1cccs1`, the inhibition was -4.6%.
Consider `CCOc1ccc(NS(=O)(=O)c2ccc(C(=O)NCC(c3ccccc3OC)N3CCCC3)cc2)cc1` (stereo not given), for which the inhibition was -1.8%.
Then `Cc1nc2c(C(=O)NCc3ccc4c(c3)OCO4)c[nH]n2c(=O)c1Cc1ccccc1F`, with -2.7%; and `CN(c1ccccc1)S(=O)(=O)c1ccc(C(=O)NCc2cccnc2)cc1`, with -0.5%.
`CC(C)CC(=O)Nc1cc(C(F)(F)F)ccc1N1CCOCC1`: the inhibition was -2.5%.
Take `O=C(CS(=O)(=O)c1cn(Cc2ccc(Cl)cc2)c2ccccc12)N1CCOCC1`: the inhibition is -1.9%.
On to `CCOc1ccc(OCC)c(NC(=O)CSc2nnc(Cn3cnc4ccccc43)n2C)c1`, for which the inhibition is 0.1%.
On to `O=C(COC(=O)c1ccccc1SCC(=O)N1CCCC1)Nc1ccccc1OC(F)F`, for which the inhibition was -7.8%.
`CSCCC(NC(=O)COc1ccccc1)C(=O)N1CCN(c2cccc(C(F)(F)F)c2)CC1` (stereo not given): the inhibition was 1.5%.
On to `O=C(NCCN1CCOCC1)c1cccc(S(=O)(=O)Nc2ccc(F)cc2)c1`, for which the inhibition was -1.1%.
`COc1ccccc1Nc1nnc(SC(C)C(=O)NC2CC2)s1` (stereo not given): the inhibition is 1.8%.
As to `Cc1ccccc1CN1C[C@@H]2C[C@@H](c3cn(C)nc3-c3ccccc3)N3CCC[C@@]23C1=O`, the inhibition was 82.4% (active).
The result for `O=C(Cn1c[n+](CC(=O)c2ccc([N+](=O)[O-])cc2)cn1)c1ccc([N+](=O)[O-])cc1` reads 0.3% and 0%; that for `O=C(COC(=O)/C=C/c1cccc(Cl)c1)NCc1cccs1`, 18.2%.
With `COc1ccc(CCNC(=O)C2CC3Cn4c(nc5cc(C)c(C)cc54)C3N2C)cc1` (stereo not given), the inhibition was 60.3% (active).
Consider `COc1ccc(S(=O)(=O)N(C)C[C@@H]2Oc3ccc(NS(=O)(=O)c4cn(C)cn4)cc3C(=O)N([C@@H](C)CO)C[C@@H]2C)cc1`, for which the inhibition was -0.8%.
On to `Cc1cc(=O)cc(C)[nH]1`, for which the inhibition is -3.9%.
Turning to `COc1cc(NC(=O)COC(=O)c2cc(S(=O)(=O)N3CCOCC3)ccc2F)cc(OC)c1`, the inhibition was -1.4%.
On to `Cc1ccc(-c2ccnc3nc(Sc4ncc(C(F)(F)F)cc4Cl)nn23)cc1`, for which the inhibition was 67.5% (active).
On to `CC(CC(=O)Nc1cc(C(F)(F)F)ccc1Cl)c1ccccc1` (stereo not given), for which the inhibition is 83.7% (active).
Then `COc1ccc2c(c1)c(C(=O)N/N=C/c1cccs1)c(C)n2C`, with 0.8%; and `Cc1ccc(S(=O)(=O)N2CCC(=O)N([C@H](COCc3ccccc3)C(C)C)CC2)cc1`, with -7.5%; and `CN(C(=O)c1cccc(NC(=O)Cc2ccc(NC(=O)C3CCCN(C(=O)C4CCCC4)C3)cc2)c1)C1CCC1` (stereo not given), with -0.4%.
